A selection: hits, their analogues and other compounds. The true share with any hit is near 12%.
BAZ2B inh – blocks human BAZ2B | actives 4.4% (n = 360,000) | Q9UIF8 | AlphaScreen BAZ2B-H3K14Ac peptide displacement | Potency, µM (titrated, usually from 114 µM), inactives show top-dose activity change, negative = inhibition, hits mostly inhibitors; note: % is set by controls: 0 for no effect and ±100 for the full control effect; nearly all actives have a fitted effect of over 60% in size
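Complex of BAZ2B and biotin-H3K14Ac (50 nM apiece) forms over 30 min at RT, then faces library compounds up to 110 uM for another 30 min; AlphaScreen beads added, 20 min dark incubation, luminescence read.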
HP1b binding inh – blocks HP1-beta chromodomain binding to methylated histone tails; P83916; AlphaScreen HP1-beta / biotin-H3K9me3 peptide binding; Potency, µM (doses to about 114 µM), without a hit: top-dose activity change, negative = inhibition, hits mostly inhibitors; actives 0.56% (n = 390,000); AID 540317; note: nearly all actives have a fitted effect of over 70% in size
Target sequence (P83916 whole entry, looked up): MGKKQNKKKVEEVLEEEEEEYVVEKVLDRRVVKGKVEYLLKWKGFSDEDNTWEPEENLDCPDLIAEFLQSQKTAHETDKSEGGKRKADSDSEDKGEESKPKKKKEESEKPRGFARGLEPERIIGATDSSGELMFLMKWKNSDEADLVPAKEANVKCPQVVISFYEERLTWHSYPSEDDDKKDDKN
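HP1-beta protein (50 nM final) preincubated 30 min at room temperature with biotinylated H3(1-18)K9me3 peptide (50 nM) in PBS pH 7.4, 0.01% Tween-20, then compound added for 30 min. AlphaScreen streptavidin donor/nickel chelate acceptor beads (10 ug/mL final), 30 min dark, luminescence read.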
G9a inh – blocks human histone lysine methyltransferase G9a | G9a H3K9 monomethylation, AlphaScreen, 2 h | Potency, µM (doses to about 102 µM), inactives show at the highest dose activity, negative = inhibition, hits mostly inhibitors | actives 8.8% (n = 350,000); note: % is set by controls: 0 for no effect and ±100 for the full control effect; nearly all actives have a fitted effect of over 75% in size
Target sequence (Q96KQ7 913-1193 limits assumed): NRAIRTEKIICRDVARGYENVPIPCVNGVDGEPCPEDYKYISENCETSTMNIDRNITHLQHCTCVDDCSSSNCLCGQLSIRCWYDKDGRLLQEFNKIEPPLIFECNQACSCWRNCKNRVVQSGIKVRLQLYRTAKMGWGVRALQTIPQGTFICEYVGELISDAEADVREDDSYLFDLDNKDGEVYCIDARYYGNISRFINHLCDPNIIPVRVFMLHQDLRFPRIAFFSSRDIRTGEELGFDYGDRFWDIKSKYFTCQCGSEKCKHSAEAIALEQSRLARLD
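AlphaScreen read-out: biotin-H3K9 peptide (500 nM) methylation by 20 nM enzyme with 20 uM SAM, 2 h at room temperature after 15 min compound preincubation; anti-monomethyl H3K9 antibody plus donor/acceptor beads, 10 min dark.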
Sfp inh – blocks B. subtilis Sfp PPTase activity; Q9F4F7; Biochemical Sfp PPTase activity, qHTS; Potency, µM, without a hit: largest response in the series, negative = inhibition, most hits filed as inhibitors; actives 3.5% (n = 310,000); AID 1490;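 note: the enzyme is Sfp with the accession as filed and its product quenches rhodamine fluorescence; 0% = enzyme reaction without inhibitor and -100% = no enzyme wells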
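Step 1, compound plus 15 nM Sfp-PPTase, 15 min, room temperature. Step 2, add rhodamine-CoA (5 uM) and BHQ-2-YbbR (12.5 uM). Step 3, read 525/598 nm fluorescence at 0 and 30 min.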
JMJD2A Tudor inh – blocks the human JMJD2A Tudor domain; actives 4.4% (n = 390,000); Potency, µM (titrated, usually from 114 µM), inactives show top-dose activity change, negative = inhibition, most hits filed as inhibitors; AlphaScreen JMJD2A-Tudor / H3K4me3 peptide binding; note: % is set by controls: 0 for no effect and ±100 for the full control effect; nearly all actives have a fitted effect of over 50% in size
PLK1 PBD block – PLK1 (human) polo-box domain binding inhibition; P53350; Plk1 PBD binding of FITC phosphopeptide, fluorescence polarization; Potency, µM, inactives show max response, negative = inhibition, hits mostly inhibitors; actives 2.8% (n = 360,000); note: series mostly up to about 57 µM; % is set by controls: 0 for no effect and ±100 for the full control effect; nearly all actives have a fitted effect of over 65% in size
* hit, by the source's call; ? = inconclusive; . = no result shown; [ ] = dose if it differs, or a comment. Calls come from the whole dose curve; as a rule, active = well fitted curve in the direction sought with a large enough effect; inconclusive = small, poorly fitted or top-dose-only effect, or another doubt; inactive = no such curve, though single readings can be large; an effect the other way counts as inactive or inconclusive. Potency is the fitted concentration of half-maximal effect.

SMILES	BAZ2B inh	HP1b binding inh	G9a inh	Sfp inh	JMJD2A Tudor inh	PLK1 PBD block
NCCc1c[nH]c2ccc(F)cc12	-11.0%	.	?	-9.5%	.	.
Nc1c(C(=O)Nc2cccc(F)c2)sc2nc(-c3cccs3)ccc12	1.6%	53.5%	-1.0%[59 µM]	.	12.8%	.
COc1cc(/C=N/NP(=S)(c2ccccc2)c2ccccc2)ccc1O	-35.3%	-39.1%	44.7µM*	-24.1%	?	?
CCCCCCOc1ccc(CN2CCN(C)CC2)cc1	-9.4%	-6.9%	?	-0.2%	?	-2.3%
O=C(Cc1ccc(S(=O)(=O)N2CCCC2)s1)N1CCN(c2ccc(F)cc2)CC1	.	?	?	15.8%	?	-6.7%
Cc1nc(C(=O)O)nn1-c1ccc([N+](=O)[O-])cc1	?	19.3%	50.1µM*	20.8%	4.7%	4.0%
c1ccc(-c2ccncc2)cc1	.	34.8%	.	.	-8.2%	-7.9%
CCCCCC[C@H]1C(=O)O[C@H](C)[C@H](NC(=O)c2cccc(NC=O)c2O)C(=O)O[C@@H](C)[C@H]1OC(=O)CC(C)C	.	.	1.5%[21.5 µM]	11.6%	.	.
Cc1c(C=O)c2ccccc2n1Cc1ccc(F)cc1	-0.6%	48.6%	18.0%	12.9%	0.8%[11.4 µM]	-0.2%
CO/C1=C\C(C)=C\[C@@H](C)[C@@H](O)[C@@H](C)C/C(C)=C/C=C/[C@H](OC)[C@@H]([C@@H](C)[C@@H](O)[C@H](C)[C@@]2(O)C[C@@H](O)[C@H](C)C(C(C)C)O2)OC1=O (some centres not stated)	.	.	.	-5.4%	.	.
CCCCCCCCCc1ccc(O)cc1	.	.	.	10.8%	.	.
COc1ccccc1OCC(=O)N1CCCC(N2CCN(c3ccc(F)cc3)CC2)C1 (configuration not stated)	-17.4%	9.5%	-12.4%	14.3%	-10.2%	2.2%
CCOC(=O)[C@]12Cc3cc(Cl)ccc3[C@H]1N(C(C)C)C(=O)c1ccccc12	.	.	.	.	.	9.47µM*
C=C1C([C@@]2(C)C(OC(C)=O)CC(=O)O[C@@](C)(COC(C)=O)C2CC(=O)OC)C(OC=O)C(OC(=O)C(OC(C)=O)C(C)CC)[C@]2(C)C(c3ccoc3)CC(=O)C12O (some centres not stated)	.	.	-27.9%[2.33 µM]	10.7%	.	.
CCCC(C)C1(CC)C(=O)NC(=O)NC1=O (configuration not stated)	.	.	-43.4%[2.33 µM]	10.9%	.	.
O=[N+]([O-])c1ccccc1CNCCc1ccc(F)cc1	50.1µM*	?	7.94µM*	-16.7%	10µM*	-6.6%
COc1ccccc1-c1n[nH]c(=S)n1Cc1ccco1	?	.	3.55µM*	20µM*	.	.
O=c1[nH]c(=S)[nH]c(O)c1N=Nc1cc(S(=O)(=O)Nc2ccc(Cl)cc2)ccc1Cl	35.5µM*	39.8µM*	?	.	35.5µM*	29.9µM*
O=c1[nH]c(=S)n(-c2ccccc2F)c(O)c1C=NCc1ccco1	-5.5%	16.7%	17.9%[59 µM]	-9.8%	-22.8%	-17.0%
CC(C)C[C@H](NC(=O)[C@H](Cc1ccccc1)NC(=O)CNC(=O)[C@@H](COC(C)(C)C)NC(=O)[C@@H](N)Cc1ccc(O)cc1)C(=O)N[C@H](C(=O)O)[C@@H](C)OC(C)(C)C	.	.	.	14.6%	.	.
CCOC(=O)COc1ccc(/C=C2\C(=O)NC(=S)N(c3ccc(OC)cc3)C2=O)cc1OC	?	11.0%	?	44.7µM*	35.5µM*	15µM*
Cc1oc(-c2cccc(Cl)c2)nc1CN1CCC(C(=O)NCCCN2CCN(c3ccc(F)cc3)CC2)CC1	22.4µM*	-0.8%	?	.	-27.6%	.
CN1C(=O)CCS(=O)(=O)[C@@H]1c1ccc(Cl)cc1	.	.	4.6%[21.5 µM]	14.2%	.	.
c1ccc2c(CCNCc3ccc4c(c3)OCO4)c[nH]c2c1	?	4.2%	?	35.5µM*	?	-2.2%
O=[N+]([O-])c1ccc(CN2CCN(c3ccc(Cl)cc3)CC2)o1	44.7µM*	?	.	79.4µM*	17.8µM*	4.8%
SMILES	BAZ2B inh	HP1b binding inh	G9a inh	Sfp inh	JMJD2A Tudor inh	PLK1 PBD block
COc1cc(CN2CCc3nc(N4CCN(c5ccccn5)CC4)ncc3C2)cc(OC)c1OC	50.1µM*	?	?	.	79.4µM*	.
COc1ccc2c3c([nH]c2c1)C(C)NCC3 (configuration not stated)	?	-12.8%	-25.3%[12.7 µM]	9.2%	50.1µM*	-8.6%
COc1ccc2[nH]c(C)c(CCNCc3cc(OC)c4c(c3)OCO4)c2c1	44.7µM*	?	?	.	1.26µM*	-11.6%
CC(CO)NC(=O)C1C=C2c3cccc4[nH]cc(c34)C[C@H]2N(C)C1 (some centres not stated)	.	.	-30.8%[2.33 µM]	22.9%	.	.
CCCCC(=O)N/N=C/c1c(O)n(-c2cccc3ccccc23)c(=O)[nH]c1=O	79.4µM*	44.5%	19.9%	13.1%	79.4µM*	0.2%
COc1ccc(N2C(=O)NC(=O)/C(=C\c3ccccc3[N+](=O)[O-])C2=O)cc1	-14.9%	13.2%	8.91µM*	39.8µM*	-16.2%	11.9µM*
C=CCN1C(=O)NC(=O)/C(=C/c2cccn2C)C1=O	1.1%[57.1 µM]	17.2%	50.1µM*	-28.3%	-16.9%	29.9µM*
C[C@@H]1NCCc2cc(O)c(O)cc21	-4.2%	?	1.78µM*	?	20µM*	-3.8%
CCCCC(=O)N/N=C/c1c(O)n(CCCC)c(=S)[nH]c1=O	70.8µM*	19.2%	19.9%	20.2%	-25.6%	-0.9%
COc1ccccc1N1C(=O)CC(=O)NC1=O	50.1µM*	0.1%[57 µM]	-4.5%	-3.2%	-13.8%	-12.8%
Cc1n[nH]c(C)c1CCCCOc1ccc([N+](=O)[O-])cc1	-19.7%	17.8%	50.1µM*	5.7%	-15.0%	-0.1%
O=c1c2ccccc2nc(/C=C/c2ccc([N+](=O)[O-])o2)n1-c1ccc(O)cc1	?	17.6%	50.1µM*	-14.1%	-35.0%	-2.6%
